# Reference: PubChem BioAssay (Tox21)
# Several values for one entry are separate records, joined by “and”; a condition that tells them apart may be missing. Equal entries are not always repeated. Results filed as inconclusive are left out. Entries that show only a call come without a potency. Some compounds were tested as several samples or in several runs, with calls that do not always agree. Activity calls are given as the source filed them. Calls follow the shape of the dose curve; as a rule, active = well fitted curve in the direction sought with a large enough effect in the repeat runs; inconclusive = weak or mixed curves; inactive = no such curve, though single readings can be large; an effect the other way counts as inactive or inconclusive.
# Columns and labels:
# [1] = A CellTox Green Cytotoxicity Assay to monitor cytotoxicity in HEK293 cells - 40 hour (AID 1224871); also: nearly all actives have a fitted effect of over 45% in size; also: potency is read from the fitted curve at half-maximal effect
# Outline: (§1)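 Cells (HEK293, 600/well) and dye reagent are dispensed together. After 5 h at 37 C, 23 nL compound is pinned in. Plates stay at 37 C for 40 h with fluorescence read at 0h, 8h, 16h, 24h, 32h and 40h.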
# [2] = qHTS RealTime-Glo MT Cell Viability Assay in HepG2 cells - 8 hour (AID 1224873); also: nearly all actives have a fitted effect of over 55% in size
# Outline: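 HepG2 cells mixed with RealTime-Glo MT reagents (NanoLuc plus cell-permeant prosubstrate) were seeded at 600 cells/well, incubated 5 h at 37 C/5% CO2, then pinned with compounds in DMSO; nonlytic luminescence tracked viability during 40 h treatment.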
# [3] = qHTS RealTime-Glo MT Cell Viability Assay in HEK293 cells - 40 hour (AID 1224874); settings: RealTime-Glo luminescence; max response: stronger effect = lower value; also: nearly all actives have a fitted effect of over 50% in size; also: potency is read from the fitted curve at half-maximal effect
# Outline: (§2)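 Real-time viability in HEK293: signal arises when living cells convert a prosubstrate for NanoLuc in the medium, so luminescence tracks viable cell number. Compound (23 nL, DMSO) added 5 h post-seeding; kinetic reads at 0–40 h, 37 C.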
# [4] = A CellTox Green Cytotoxicity Assay to monitor cytotoxicity in HEK293 cells - 24 hour (AID 1224875); also: nearly all actives have a fitted effect of over 45% in size; also: potency is read from the fitted curve at half-maximal effect
# Outline: as §1
# [5] = A CellTox Green Cytotoxicity Assay to monitor cytotoxicity in HepG2 cells - 16 hour (AID 1224876); also: nearly all actives have a fitted effect of over 45% in size; also: potency is read from the fitted curve at half-maximal effect
# Outline: (§3)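 Cells and non-lytic dye reagent are dispensed together (600 HepG2 cells/well) and incubated 5 h before DMSO compound transfer. Kinetic fluorescence is then recorded in the same wells during 40 h at 37 C.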
# [6] = qHTS RealTime-Glo MT Cell Viability Assay in HepG2 cells - 32 hour (AID 1224877); also: nearly all actives have a fitted effect of over 55% in size; also: potency is read from the fitted curve at half-maximal effect
# Outline: (§4)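 HepG2 cells (600/well) were dispensed with RealTime-Glo reagents, incubated 5 h at 37 °C, then treated with compounds in DMSO for up to 40 h. Nonlytic NanoLuc luminescence reflecting viable cells was read at each stated time point.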
# [7] = A CellTox Green Cytotoxicity Assay to monitor cytotoxicity in HepG2 cells - 24 hour (AID 1224878); also: nearly all actives have a fitted effect of over 45% in size; also: potency is read from the fitted curve at half-maximal effect
# Outline: as §3
# [8] = A CellTox Green Cytotoxicity Assay to monitor cytotoxicity in HepG2 cells - 40 hour (AID 1224879); also: nearly all actives have a fitted effect of over 40% in size; also: potency is read from the fitted curve at half-maximal effect
# Outline: as §3
# [9] = qHTS RealTime-Glo MT Cell Viability Assay in HEK293 cells - 0 hour (AID 1224880)
# Outline: as §2
# [10] = A CellTox Green Cytotoxicity Assay to monitor cytotoxicity in HEK293 cells - 32 hour (AID 1224881); also: nearly all actives have a fitted effect of over 40% in size; also: potency is read from the fitted curve at half-maximal effect
# Outline: as §1
# [11] = A CellTox Green Cytotoxicity Assay to monitor cytotoxicity in HepG2 cells - 0 hour (AID 1224882); also: nearly all actives have a fitted effect of over 35% in size; also: potency is read from the fitted curve at half-maximal effect
# Outline: as §3
# [12] = A CellTox Green Cytotoxicity Assay to monitor cytotoxicity in HepG2 cells - 32 hour (AID 1224883); also: nearly all actives have a fitted effect of over 50% in size; also: potency is read from the fitted curve at half-maximal effect
# Outline: as §3
# [13] = A CellTox Green Cytotoxicity Assay to monitor cytotoxicity in HEK293 cells - 8 hour (AID 1224884); also: nearly all actives have a fitted effect of over 35% in size
# Outline: as §1
# [14] = qHTS RealTime-Glo MT Cell Viability Assay in HepG2 cells - 16 hour (AID 1224885); also: nearly all actives have a fitted effect of over 50% in size; also: potency is read from the fitted curve at half-maximal effect
# Outline: as §4
# [15] = qHTS RealTime-Glo MT Cell Viability Assay in HEK293 cells - 8 hour (AID 1224887); also: nearly all actives have a fitted effect of over 50% in size; also: potency is read from the fitted curve at half-maximal effect
# Outline: as §2
# [16] = A CellTox Green Cytotoxicity Assay to monitor cytotoxicity in HEK293 cells - 16 hour (AID 1224888); also: nearly all actives have a fitted effect of over 35% in size; also: potency is read from the fitted curve at half-maximal effect
# Outline: as §1
# [17] = qHTS RealTime-Glo MT Cell Viability Assay in HepG2 cells - 0 hour (AID 1224889); also: nearly all actives have a fitted effect of over 50% in size
# Outline: as §4
# [18] = A CellTox Green Cytotoxicity Assay to monitor cytotoxicity in HepG2 cells - 8 hour (AID 1224890); also: nearly all actives have a fitted effect of over 45% in size; also: potency is read from the fitted curve at half-maximal effect
# Outline: as §3
# [19] = qHTS RealTime-Glo MT Cell Viability Assay in HEK293 cells - 16 hour (AID 1224872); also: nearly all actives have a fitted effect of over 50% in size; also: potency is read from the fitted curve at half-maximal effect
# Outline: (§5)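 HEK293 cells seeded with NanoLuc/prosubstrate reagent, rested 5 h at 37 C, then dosed and kept at 37 C up to 40 h. Nonlytic real-time luminescence from viable cells read at 0, 8, 16, 24, 32 and 40 h.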
# [20] = qHTS RealTime-Glo MT Cell Viability Assay in HEK293 cells - 24 hour (AID 1224886); also: nearly all actives have a fitted effect of over 50% in size; also: potency is read from the fitted curve at half-maximal effect
# Outline: as §5
smiles,measurement,setting,value
CC(C)(c1ccc(O)cc1)c1ccc(O)cc1,Potency,[1],inactive and 17.7 µM (active)
same,Potency,[2],inactive
same,Potency,[3],48 µM (active)
same,Potency,[4],inactive
same,Potency,[5],inactive
same,Potency,[6],inactive
same,Potency,[7],inactive
same,Potency,[8],inactive
same,Potency,[9],inactive
same,Potency,[10],inactive
same,Potency,[11],inactive
same,Potency,[12],inactive
same,Potency,[13],inactive
same,Potency,[14],inactive
same,Potency,[15],inactive
same,Potency,[16],inactive
same,Potency,[17],inactive
same,Potency,[18],inactive
CCOC(=O)CCC(C)=O,Potency,[1],inactive
same,Potency,[19],inactive
same,Potency,[2],inactive
same,Potency,[4],inactive
same,Potency,[5],inactive
same,Potency,[7],inactive
same,Potency,[8],inactive
same,Potency,[9],inactive
same,Potency,[10],inactive
same,Potency,[11],inactive
same,Potency,[12],inactive
same,Potency,[13],inactive
same,Potency,[14],inactive
same,Potency,[20],inactive
same,Potency,[15],inactive
same,Potency,[16],inactive
same,Potency,[17],inactive
COC(=O)c1cc(C(=O)OC)cc(S(=O)(=O)O)c1,Potency,[1],inactive
same,Potency,[19],inactive
same,Potency,[2],inactive
same,Potency,[4],inactive
same,Potency,[5],inactive
same,Potency,[6],inactive
same,Potency,[7],inactive
same,Potency,[8],inactive
same,Potency,[9],inactive
same,Potency,[11],inactive
same,Potency,[12],inactive
same,Potency,[13],inactive
same,Potency,[14],inactive
same,Potency,[20],inactive
same,Potency,[15],inactive
same,Potency,[16],inactive
same,Potency,[17],inactive
COC(=O)c1c(Cl)c(Cl)c(C(=O)OC)c(Cl)c1Cl,Potency,[1],inactive and 38.9 µM (active)
same,Potency,[2],inactive
same,Potency,[5],inactive and 77.6 nM (active)
same,Potency,[6],inactive
same,Potency,[7],inactive
same,Potency,[9],inactive
same,Potency,[11],inactive and 138 nM (active)
same,Potency,[12],inactive
same,Potency,[13],inactive
same,Potency,[14],inactive
same,Potency,[16],inactive
same,Potency,[17],inactive
same,Potency,[18],inactive and 110 nM (active)
CO[C@]12C[C@@H](COC(=O)c3cncc(Br)c3)CN(C)[C@@H]1Cc1cn(C)c3cccc2c13,Potency,[1],inactive
same,Potency,[2],inactive
same,max response,[3],-5.48% (inactive)
same,Potency,[4],inactive
same,Potency,[5],23.9 µM (active)
same,Potency,[6],inactive
same,Potency,[7],23.9 µM (active)
same,Potency,[8],23.9 µM (active)
same,Potency,[9],inactive
same,Potency,[10],inactive
same,Potency,[12],23.9 µM (active)
same,Potency,[13],inactive
same,Potency,[14],inactive
same,Potency,[20],inactive
same,Potency,[15],21.3 µM (active)
CN(C)CCCN1c2ccccc2CCc2ccc(Cl)cc21,Potency,[1],49 µM (active) and 26.8 µM (active)
same,Potency,[19],43.6 µM (active)
same,Potency,[3],34.7 µM (active) and 21.3 µM (active)
same,Potency,[4],49 µM (active) and 23.9 µM (active)
same,Potency,[5],54.9 µM (active) and 21.3 µM (active)
same,Potency,[6],49 µM (active) and 23.9 µM (active)
same,Potency,[7],38.9 µM (active) and 23.9 µM (active)
same,Potency,[8],34.7 µM (active) and 23.9 µM (active)
same,Potency,[10],49 µM (active) and 26.8 µM (active)
same,Potency,[11],inactive
same,Potency,[12],34.7 µM (active) and 23.9 µM (active)
same,Potency,[14],49 µM (active)
same,Potency,[20],38.9 µM (active) and 21.3 µM (active)
same,Potency,[15],43.6 µM (active) and inactive
same,Potency,[16],54.9 µM (active) and 23.9 µM (active)
same,Potency,[18],inactive
COC(=O)C1=C(C)NC(C)=C(C(=O)OC)C1c1ccccc1[N+](=O)[O-],Potency,[1],inactive
same,Potency,[19],inactive
same,max response,[3],-16.8% (inactive)
same,Potency,[4],inactive
same,Potency,[5],inactive
same,Potency,[6],inactive
same,Potency,[7],inactive
same,Potency,[8],inactive
same,Potency,[10],inactive
same,Potency,[11],inactive
same,Potency,[12],inactive
same,Potency,[13],inactive
same,Potency,[20],inactive
same,Potency,[15],inactive
same,Potency,[16],inactive
CCN(CC)CCNC(=O)c1cc(S(C)(=O)=O)ccc1OC,Potency,[19],inactive
same,Potency,[2],inactive
same,max response,[3],3.02% (inactive)
same,Potency,[5],inactive
same,Potency,[6],inactive
same,Potency,[7],inactive
same,Potency,[8],inactive
same,Potency,[9],inactive
same,Potency,[11],inactive
same,Potency,[12],inactive
same,Potency,[14],inactive
same,Potency,[20],inactive
same,Potency,[15],inactive
same,Potency,[17],inactive
same,Potency,[18],inactive
CN1CC(=O)NC1=N,Potency,[1],inactive
same,Potency,[19],inactive
same,Potency,[2],inactive
same,Potency,[4],inactive
same,Potency,[5],inactive
same,Potency,[6],inactive
same,Potency,[7],inactive
same,Potency,[8],inactive
same,Potency,[9],inactive
same,Potency,[10],inactive
same,Potency,[11],inactive
same,Potency,[12],inactive
same,Potency,[13],inactive
same,Potency,[20],inactive
same,Potency,[15],inactive
same,Potency,[16],inactive
same,Potency,[17],inactive
same,Potency,[18],inactive
Nc1nc2c(ncn2COC(CO)CO)c(=O)[nH]1,Potency,[1],inactive
same,Potency,[4],inactive
same,Potency,[5],inactive
same,Potency,[7],inactive
same,Potency,[8],inactive
same,Potency,[10],inactive
same,Potency,[11],inactive
same,Potency,[12],inactive
same,Potency,[13],inactive
same,Potency,[16],inactive
CC(C)NCC(O)c1ccc(NS(C)(=O)=O)cc1 (configuration not stated),Potency,[1],inactive
same,Potency,[19],inactive
same,Potency,[2],inactive
same,Potency,[4],inactive
same,Potency,[5],inactive
same,Potency,[6],inactive
same,Potency,[7],inactive
same,Potency,[8],inactive
same,Potency,[9],inactive
same,Potency,[11],inactive
same,Potency,[12],inactive
same,Potency,[13],inactive
same,Potency,[14],inactive
same,Potency,[20],inactive
same,Potency,[15],inactive
same,Potency,[16],inactive
same,Potency,[17],inactive
CCC(=O)OC(C)c1ccccc1 (configuration not stated),Potency,[1],inactive
same,Potency,[19],inactive
same,Potency,[2],inactive
same,Potency,[5],inactive
same,Potency,[6],inactive
same,Potency,[7],inactive
same,Potency,[8],inactive
same,Potency,[9],inactive
same,Potency,[10],inactive
same,Potency,[11],inactive
same,Potency,[12],inactive
same,Potency,[13],inactive
same,Potency,[14],inactive
same,Potency,[20],inactive
same,Potency,[15],inactive
same,Potency,[17],inactive
same,Potency,[18],inactive
C[C@H]1C[C@@H](O)CC(C)(C)C1,Potency,[19],inactive
same,Potency,[2],inactive
same,max response,[3],-10.6% (inactive)
same,Potency,[5],inactive
same,Potency,[6],inactive
same,Potency,[7],inactive
same,Potency,[8],inactive
same,Potency,[9],inactive
same,Potency,[11],inactive
same,Potency,[12],inactive
same,Potency,[14],inactive
same,Potency,[20],inactive
same,Potency,[15],inactive
same,Potency,[17],inactive
same,Potency,[18],inactive
Cc1ccc(Cl)cc1Cl,Potency,[1],inactive
same,Potency,[19],inactive
same,Potency,[2],inactive
same,Potency,[4],inactive
same,Potency,[5],inactive
same,Potency,[6],inactive
same,Potency,[7],inactive
same,Potency,[8],inactive
same,Potency,[11],inactive
same,Potency,[12],inactive
same,Potency,[13],inactive
same,Potency,[20],inactive
same,Potency,[15],inactive
same,Potency,[16],inactive
same,Potency,[17],inactive
same,Potency,[18],inactive
CC(=O)Nc1ccc(S(N)(=O)=O)cc1,Potency,[1],inactive
same,Potency,[19],inactive
same,Potency,[2],inactive
same,Potency,[4],inactive
same,Potency,[5],inactive
same,Potency,[6],inactive
same,Potency,[7],inactive
same,Potency,[8],inactive
same,Potency,[10],inactive
same,Potency,[11],inactive
same,Potency,[12],inactive
same,Potency,[13],inactive
same,Potency,[14],inactive
same,Potency,[20],inactive
same,Potency,[15],inactive
same,Potency,[16],inactive
same,Potency,[17],inactive
same,Potency,[18],inactive
NS(=O)(=O)c1cc2c(cc1Cl)NC(C1CC3C=CC1C3)NS2(=O)=O (configuration not stated),Potency,[1],inactive
same,Potency,[19],inactive
same,Potency,[2],inactive
same,Potency,[4],inactive
same,Potency,[5],inactive
same,Potency,[6],inactive
same,Potency,[7],inactive
same,Potency,[8],inactive
same,Potency,[9],inactive
same,Potency,[11],inactive
same,Potency,[12],inactive
same,Potency,[13],inactive
same,Potency,[14],inactive
same,Potency,[20],inactive
same,Potency,[16],inactive
same,Potency,[17],inactive
same,Potency,[18],inactive
CCN1CCC[C@H]1CNC(=O)c1cc(S(N)(=O)=O)ccc1OC,Potency,[1],inactive
same,Potency,[19],inactive
same,Potency,[2],inactive
same,Potency,[4],inactive
same,Potency,[5],inactive
same,Potency,[6],inactive
same,Potency,[7],inactive
same,Potency,[8],inactive
same,Potency,[9],inactive
same,Potency,[11],inactive
same,Potency,[12],inactive
same,Potency,[13],inactive
same,Potency,[14],inactive
same,Potency,[20],inactive
same,Potency,[15],inactive
same,Potency,[16],inactive
same,Potency,[17],inactive
same,Potency,[18],inactive
